Activity calls are given as the source filed them. Rule for the calls: active = hit-call score of the fitted dose curve at least 0.9, where 1 is the maximum; inactive = score below 0.9.
Biological target: Aryl hydrocarbon receptor (Homo sapiens) (UniProt P35869)
Experiment: ATG_Ahr_CIS: Attagene CIS-FACTORIAL HepG2 Assay for human Aryl Hydrocarbon Receptor (Ahr) (AID 2282930)
Settings: HepG2 AhR cis-factorial reporter transcription; actives raise or lower the signal
Outline: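 Following 24 h of chemical dosing, transfected HepG2 liver cells with cis-driven reporter units were lysed for RNA; reporter mRNA was quantified via RT-PCR and capillary electrophoresis, and responses fitted bidirectionally from DMSO.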

Chain of Aryl hydrocarbon receptor (Homo sapiens) (P35869 whole entry, looked up): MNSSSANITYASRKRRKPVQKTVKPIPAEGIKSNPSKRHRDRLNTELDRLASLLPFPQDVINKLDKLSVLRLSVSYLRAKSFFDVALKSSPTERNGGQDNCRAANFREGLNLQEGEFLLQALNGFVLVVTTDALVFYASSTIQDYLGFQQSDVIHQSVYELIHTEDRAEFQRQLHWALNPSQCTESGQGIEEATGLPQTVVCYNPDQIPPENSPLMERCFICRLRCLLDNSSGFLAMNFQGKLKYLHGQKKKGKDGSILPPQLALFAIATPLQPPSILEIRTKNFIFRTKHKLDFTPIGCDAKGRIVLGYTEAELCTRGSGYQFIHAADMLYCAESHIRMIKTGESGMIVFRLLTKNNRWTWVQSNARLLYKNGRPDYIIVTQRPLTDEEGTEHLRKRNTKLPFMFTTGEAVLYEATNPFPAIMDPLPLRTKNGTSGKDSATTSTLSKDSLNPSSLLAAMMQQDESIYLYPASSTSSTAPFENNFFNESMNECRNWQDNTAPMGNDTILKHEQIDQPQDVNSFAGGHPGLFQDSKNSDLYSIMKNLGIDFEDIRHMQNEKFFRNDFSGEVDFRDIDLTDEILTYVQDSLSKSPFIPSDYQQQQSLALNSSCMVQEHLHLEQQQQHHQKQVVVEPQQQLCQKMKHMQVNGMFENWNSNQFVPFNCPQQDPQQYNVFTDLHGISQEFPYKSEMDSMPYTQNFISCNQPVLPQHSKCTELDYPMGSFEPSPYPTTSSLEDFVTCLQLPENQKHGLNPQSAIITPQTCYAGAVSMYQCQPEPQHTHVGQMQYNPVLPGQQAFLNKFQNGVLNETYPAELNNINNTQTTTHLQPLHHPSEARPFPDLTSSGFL

| SMILES | outcome | AC50 |
| --- | --- | --- |
| OCCCl | inactive | – |
| CCCCOC(=O)c1ccccc1C(=O)OCc1ccccc1 | inactive | – |
| CCOc1cccc(C2(N3CCN(c4ccccc4)CC3)CCC(C)CC2)c1 (configuration not stated) | inactive | – |
| Cc1cccc(N)c1N | – | 1.09 µM (active) |
| CS(=O)(=O)NC(=O)c1cc(Oc2ccc(C(F)(F)F)cc2Cl)ccc1[N+](=O)[O-] | inactive | – |
| CCNS(=O)(=O)C(F)(F)C(F)(F)C(F)(F)C(F)(F)C(F)(F)C(F)(F)C(F)(F)C(F)(F)F | inactive | – |
| Clc1ccc(Cl)c(Cl)c1 | – | 77.8 µM (active) |
| CCCCC(CC)COC(=O)c1ccc(C(=O)OCC(CC)CCCC)c(C(=O)OCC(CC)CCCC)c1 (configuration not stated) | inactive | – |
| CCCCCCCCCCCCCN1CC(C)OC(C)C1 (configuration not stated) | inactive | – |
| CCCCCCCCOC(=O)c1ccc(C(=O)OCCCCCCCC)c(C(=O)OCCCCCCCC)c1 | inactive | – |
| O=Cc1ccco1 | inactive | – |
| CC(C)(OOC(C)(C)c1ccccc1)c1ccccc1 | inactive | – |
| O=C1CCCO1 | inactive | – |
| O=C(N[C@H](c1ccccc1)[C@@H]1CN2CCC1CC2)c1c(Cl)ccc(C(F)(F)F)c1Cl | inactive | – |
| Cn1cc(-c2ccccc2)c(=O)c(-c2cccc(C(F)(F)F)c2)c1 | – | 69.1 µM (active) |
| C1=Cc2cccc3cccc1c23 | inactive | – |
| CCN(CC)N=O | inactive | – |
| Clc1ccccc1Cl | inactive | – |
| Cc1ccc(N)cc1 | inactive | – |
| c1ccc(C2CO2)cc1 (configuration not stated) | inactive | – |
| OCCCBr | inactive | – |
| Cc1cc(N=Nc2ccccc2C)ccc1N | – | 2.99 µM (active) |

System: not listed separately
Experiment: ATG_AP_1_CIS: Attagene CIS-FACTORIAL HepG2 Assay for human Activator Protein 1 (AP-1) (AID 2282931)
Settings: HepG2 Attagene cis-factorial AP-1 reporter mRNA; actives raise or lower the signal
Outline: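 HepG2, transient cis-reporter transfection; 24 h; readout RT-PCR/CE fluorescence; DMSO baseline, gain and loss fitted.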

| SMILES | outcome | AC50 |
| --- | --- | --- |
| OCCCl | inactive | – |
| CN(C)c1ccccc1 | inactive | – |
| CCOc1cccc(C2(N3CCN(c4ccccc4)CC3)CCC(C)CC2)c1 (configuration not stated) | inactive | – |
| CS(=O)(=O)NC(=O)c1cc(Oc2ccc(C(F)(F)F)cc2Cl)ccc1[N+](=O)[O-] | inactive | – |
| Clc1ccc(Cl)c(Cl)c1 | inactive | – |
| CCCCC(CC)COC(=O)c1ccc(C(=O)OCC(CC)CCCC)c(C(=O)OCC(CC)CCCC)c1 (configuration not stated) | inactive | – |
| CCCCCCCCCCCCCN1CC(C)OC(C)C1 (configuration not stated) | – | 50.9 µM (active) |
| O=Cc1ccco1 | inactive | – |
| Nc1ccc([N+](=O)[O-])cc1 | inactive | – |
| O=C1CCCO1 | inactive | – |
| Cn1cc(-c2ccccc2)c(=O)c(-c2cccc(C(F)(F)F)c2)c1 | inactive | – |
| C1=Cc2cccc3cccc1c23 | inactive | – |
| c1ccc(NNc2ccccc2)cc1 | inactive | – |
| CCN(CC)N=O | inactive | – |
| c1ccc(C2CO2)cc1 (configuration not stated) | inactive | – |
